# From PubChem BioAssay (NCATS)
# Inconclusive results are not listed. Where a call stands in place of a potency, no number is given. Activity calls are given as the source filed them. Unless noted, calls follow the shape of the dose curve; as a rule, active = well fitted curve in the direction sought with a large enough effect; inconclusive = small, poorly fitted or top-dose-only effect, or another doubt; inactive = no such curve, though single readings can be large; an effect the other way counts as inactive or inconclusive.
# Key:
# [1] = qHTS assay for measurement of the activity of small molecule inhibitors on Zika virus induced Caspase-3 activity in human astrocytoma cells (AID 1224859)
# In short: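 Percent inhibition of virus-induced caspase-3/7 signal is calculated against uninfected and ZIKV-infected control cells. Cells are SNB-19, infected at 2 FFU/cell for 6 h after 1 h compound exposure.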
# [2] = qHTS assay to identify small molecule inhibitors of chordoma cells - UCH-1 (AID 1259355); also: nearly all actives have a fitted effect of over 55% in size; also: potency is read from the fitted curve at half-maximal effect
# In short: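 Luminescent ATP read-out (CellTiter-Glo, 30min at room temperature) measured viability of UCH-1 cells exposed for 48hr to test drugs at 15 concentrations, co-dosed with a five-agent combination of auranofin, camptothecin, doxorubicin, rubitecan and topotecan.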
# [3] = qHTS assay to identify small molecule inhibitors of chordoma cells - UCH-2 (AID 1259356)
# [4] = qHTS profiling of the MIPE4 collection as inhibitors of Plasmodium falciparum (DD2) proliferation (AID 743345; call rule not given here); settings: P. falciparum Dd2 in erythrocytes, SYBR Green DNA, 72 h; at 28.5 µM (top of the series) unless noted
# In short: (§1)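 Erythrocytes infected with P. falciparum (0.3% parasitemia, 2.5% hematocrit) incubated with compounds 72 h at 37 C, 5% CO2. Lysis with saponin/Triton buffer containing SYBR Green I, overnight at room temperature in the dark; DNA fluorescence (485/535 nm) normalised to 0.29 uM artemisinin and DMSO.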
# [5] = qHTS profiling of the MIPE4 collection as inhibitors of Plasmodium falciparum (DD2) proliferation (Rep 2) (AID 743346; call rule not given here); settings: P. falciparum Dd2 in erythrocytes, SYBR Green DNA, 72 h; at 28.5 µM (top of the series) unless noted
# In short: as §1
# [6] = qHTS profiling of the MIPE4 collection as inhibitors of Plasmodium falciparum (HB3) proliferation (AID 743347; call rule not given here); settings: P. falciparum HB3 in erythrocytes, SYBR Green DNA, 72 h; at 28.5 µM (top of the series) unless noted
# In short: as §1
smiles,measurement,setting,value
CC(=O)Oc1ccc(C(=C2CCCCC2)c2ccc(OC(C)=O)cc2)cc1,outcome,[1],inactive
same,Potency,[2],inactive
same,Potency,[3],inactive
CCCCC(=O)O[C@]1(C(=O)CO)CC[C@H]2[C@@H]3CCC4=CC(=O)CC[C@]4(C)[C@H]3[C@@H](O)C[C@@]21C,outcome,[1],inactive
same,Potency,[3],inactive
CCCCCCCCCCCCCCCCOP(=O)([O-])OCC[N+](C)(C)C,outcome,[1],inactive
same,Potency,[2],inactive
same,Potency,[3],inactive
CCOC(=O)c1cccc(N)c1,outcome,[1],inactive
same,Potency,[2],inactive
C[C@@H]1C[C@H]2[C@@H]3CCC4=CC(=O)C=C[C@]4(C)[C@@]3(F)[C@@H](O)C[C@]2(C)[C@H]1C(=O)CO,outcome,[1],inactive
same,Potency,[3],inactive
CC(=O)N(O)CCCCCNC(=O)CCC(=O)N(O)CCCCCNC(=O)CCC(=O)N(O)CCCCCN,outcome,[1],inactive
same,Potency,[3],inactive
CC(=O)CC(c1ccc([N+](=O)[O-])cc1)c1c(O)c2ccccc2oc1=O (configuration not stated),outcome,[1],inactive
same,Potency,[2],inactive
same,Potency,[3],inactive
Cc1c(N(C)CS(=O)(=O)O)c(=O)n(-c2ccccc2)n1C,outcome,[1],inactive
same,Potency,[3],inactive
COc1cc(C=C2CCC/C(=C\c3ccc(O)c(OC)c3)C2=O)ccc1O,outcome,[1],inactive
same,Potency,[2],31.6 µM (active)
same,Potency,[3],inactive
COc1cccc(CCc2ccccc2OCC(CN(C)C)OC(=O)CCC(=O)O)c1 (configuration not stated),"parasite growth remaining, % of DMSO control (lower = more inhibition)",[4],11.9%
same,"parasite growth, % of control (lower = inhibition)",[5],21.2%
same,"growth, % of control",[6],5.27%
same,outcome,[1],inactive
same,Potency,[2],inactive
CO/N=C1\CN(c2nc3c(cc2F)c(=O)c(C(=O)O)cn3C2CC2)CC1CN (configuration not stated),outcome,[1],inactive
same,Potency,[2],inactive
same,Potency,[3],inactive
CC(=O)OCC(=O)NCCCOc1cccc(CN2CCCCC2)c1,outcome,[1],inactive
same,Potency,[2],inactive
same,Potency,[3],inactive
O=C1CCC(c2ccc(-n3ccnc3)cc2)=NN1,outcome,[1],inactive
same,Potency,[2],inactive
same,Potency,[3],inactive
CCOc1ccc(NC(=O)CC(C)O)cc1 (configuration not stated),outcome,[1],inactive
same,Potency,[3],inactive
Clc1ccc2c(c1)CCc1cccnc1C2=C1CCNCC1,outcome,[1],inactive
same,Potency,[2],inactive
same,Potency,[3],inactive
COc1c2occc2c(OC)c2c(=O)cc(C)oc12,outcome,[1],inactive
same,Potency,[3],inactive
C=CCc1ccc(O)c(OC)c1,outcome,[1],inactive
same,Potency,[3],inactive
Cc1ccnc(NS(=O)(=O)c2ccc(N)cc2)n1,outcome,[1],inactive
same,Potency,[2],inactive
same,Potency,[3],inactive
Cc1ccc(C(=O)C(C)CN2CCCCC2)cc1 (configuration not stated),outcome,[1],inactive
same,Potency,[3],inactive
CC[N+](CC)(CCNC(=O)C(=O)NCC[N+](CC)(CC)Cc1ccccc1Cl)Cc1ccccc1Cl,outcome,[1],inactive
same,Potency,[3],inactive
COc1ccc(/C=C/C(=O)c2ccc(OC)cc2OC)cc1,outcome,[1],inactive
same,Potency,[2],inactive
same,Potency,[3],inactive
CC(=O)c1ccc2c(c1)N(CCCN1CCC(CCO)CC1)c1ccccc1S2,outcome,[1],inactive
same,Potency,[2],inactive
OCc1ccccc1O,outcome,[1],inactive
same,Potency,[3],inactive
COc1cc(/C=C/C(=O)O[C@H]2CC[C@]34C[C@]35CC[C@]3(C)[C@@H]([C@H](C)CCC=C(C)C)CC[C@@]3(C)[C@@H]5CC[C@H]4C2(C)C)ccc1O,outcome,[1],inactive
same,Potency,[3],inactive
COC(=O)[C@@H]1CC2=CC(=O)CC[C@]2(C)[C@@]23O[C@@H]2C[C@@]2(C)[C@@H](CC[C@@]24CCC(=O)O4)[C@H]13,outcome,[1],inactive
same,Potency,[3],inactive
CC(Cc1ccccc1)(NC(=O)CN)c1ccccc1 (configuration not stated),outcome,[1],inactive
same,Potency,[2],inactive
same,Potency,[3],inactive
C[C@]12CC[C@@H]3c4ccc(O)cc4CC[C@H]3[C@@H]1CC[C@@H]2O,outcome,[1],inactive
same,Potency,[2],inactive
same,Potency,[3],inactive
C[C@]12CCC(=O)C=C1[C@@H]1C[C@@H]1[C@H]1[C@@H]3[C@@H]4C[C@@H]4[C@@]4(CCC(=O)O4)[C@@]3(C)CC[C@@H]12,outcome,[1],inactive
same,Potency,[2],inactive
same,Potency,[3],inactive
CN(C)/N=N/c1nc[nH]c1C(N)=O,outcome,[1],inactive
same,Potency,[3],inactive
CC1(C)CCC(NC(=O)[C@@H](N)CCC(=O)O)CC1,outcome,[1],inactive
same,Potency,[2],inactive
same,Potency,[3],inactive
CC(C)n1nc(-c2cc3cc(O)ccc3[nH]2)c2c(N)ncnc21,outcome,[1],inactive
C[C@@H](CN(C)C)CN1c2ccccc2Sc2ccccc21,outcome,[1],inactive
same,Potency,[2],inactive
same,Potency,[3],inactive
C[C@]12C=CC(=O)C=C1CC[C@@H]1[C@@H]2[C@@H](O)C[C@@]2(C)[C@H]1CC[C@]2(O)C(=O)CO,outcome,[1],inactive
same,Potency,[2],inactive
same,Potency,[3],inactive
CCN1CCC[C@H]1CNC(=O)c1c(OC)ccc(Br)c1OC,outcome,[1],inactive
same,Potency,[2],inactive
same,Potency,[3],inactive
